Measurements: PubChem BioAssay (Tox21)
Values joined by “and” are separate entries in the source; they are usually repeats but may differ in a detail not shown here. Identical values can stand only once. Records with an inconclusive call do not appear. Entries that show only a call come without a potency. More than one record can exist for a structure, and the calls need not agree. Active and inactive are the calls of the source. Unless noted, the call rests on the fitted dose curve.

Assays:
[1] = Nuclear factor erythroid 2-related factor 2/antioxidant responsive element (Nrf2/ARE) small molecule agonists: qHTS cell viability counter screen in human keratinocytes (AID 1919968; active means well fitted cell-killing curve with a large enough effect in the repeat runs; further: nearly all actives have a fitted effect of over 55% in size; further: potency means the concentration at half of the fitted maximal effect)
In short: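 Cytotoxicity was multiplexed with the Nrf2/ARE luciferase assay in the same wells. Stably transfected HaCaT keratinocytes were treated with test compounds for 23 h at 37 C. Cell viability was then measured by CellTiter-Fluor fluorescence.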

[2] = Nuclear factor erythroid 2-related factor 2/antioxidant responsive element (Nrf2/ARE) small molecule agonists: luciferase reporter gene qHTS assay in human keratinocytes (AID 1919969); further: nearly all actives have a fitted effect of over 35% in size
[3] = target: Gonadotropin-releasing hormone receptor (Homo sapiens) (UniProt P30968); assay: Human gonadotropin-releasing hormone receptor (GnRHR) small molecule agonists, calcium flux assay in GnRHR-HEK293 cells (AID 1920063); further: nearly all actives have a fitted effect of over 35% in size; further: potency means the concentration at half of the fitted maximal effect
Chain of Gonadotropin-releasing hormone receptor (Homo sapiens) (P30968 whole entry, looked up): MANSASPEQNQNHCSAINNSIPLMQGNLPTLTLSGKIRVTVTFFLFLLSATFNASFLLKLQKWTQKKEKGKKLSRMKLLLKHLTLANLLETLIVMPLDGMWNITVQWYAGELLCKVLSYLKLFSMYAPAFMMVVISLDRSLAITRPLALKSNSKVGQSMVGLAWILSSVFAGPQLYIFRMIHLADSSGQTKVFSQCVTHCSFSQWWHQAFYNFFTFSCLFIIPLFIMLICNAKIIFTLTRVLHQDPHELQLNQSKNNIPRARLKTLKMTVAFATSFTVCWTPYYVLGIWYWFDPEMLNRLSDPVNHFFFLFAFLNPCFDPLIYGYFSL
In short: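 Agonist activity was measured as intracellular calcium flux in HEK293 cells engineered to stably express human GnRHR. After dye loading for 1 hour at 37 C, compounds in DMSO were added and fluorescence was followed for 3 minutes.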

[4] = G protein-coupled receptor (GPCR) small molecule agonists, calcium flux assay: HEK293 wild type cell line counter screen (AID 1920065)
In short: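 Seed cells, incubate 18 h (37 C, 5% CO2); add calcium dye, 1 h at 37 C; pin-transfer compounds, ATP control or DMSO; read fluorescence 480/540 nm each second for 3 min.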

[5] = p53 small molecule agonists, cell-based qHTS assay with human liver microsomes (AID 1963577)
In short: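 Fluorescence of the beta-lactamase reporter in p53RE-bla cells, detected with LiveBLAzer substrate (2 h, room temperature, dark), served as the read-out after 16 h compound exposure at 37 C with human liver microsomes and NADPH, each 0.5 mg/mL final.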

[6] = p53 small molecule agonists, cell-based qHTS assay with rat liver microsomes (AID 1963578)
In short: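 Cells carrying a p53 response element–beta-lactamase reporter were plated and rested 5 h, then dosed with compound in DMSO plus rat liver microsomes and NADPH, each at 0.5 mg/mL final. After 16 h at 37 C, LiveBLAzer substrate was added for 2 h.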

[7] = p53 small molecule agonists, cell-based qHTS assay with human liver microsomes: qHTS cell viability counter screen (AID 1963579); further: nearly all actives have a fitted effect of over 45% in size; further: potency means the concentration at half of the fitted maximal effect
In short: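 Cytotoxicity counter screen: p53RE-bla, 4,000 cells/well; 5 h settle, 37 C/5% CO2; cpd + HLM 0.5 mg/mL + NADPH 0.5 mg/mL (final); 16 h, 37 C; CellTiter-Glo, 30 min RT, luminescence.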

[8] = p53 small molecule agonists, cell-based qHTS assay with rat liver microsomes: qHTS cell viability counter screen (AID 1963580); further: nearly all actives have a fitted effect of over 45% in size
In short: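 After the beta-lactamase ratio was read, CellTiter-Glo was added to the same wells and luminescence measured at 30 min; cells had been treated 16 h at 37 C with compounds, rat liver microsomes and NADPH (0.5 mg/mL final each).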

[9] = p53 small molecule agonists, cell-based qHTS assay: qHTS cell viability counter screen (AID 1963581); further: nearly all actives have a fitted effect of over 45% in size
In short: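 Viability was counter-screened in parallel with the p53 agonist reporter by measuring intracellular ATP luminescence in the same HCT-116 p53RE-bla wells after 16 h compound treatment at 37 C.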

[10] = p53 small molecule agonists, cell-based qHTS assay (AID 1963582; active means well fitted activation curve with a large enough effect in the signal ratio in the repeat runs, not every such curve was filed as active; the % refers to the signal ratio)
In short: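 Cells carrying a p53-responsive bla reporter are treated with test compounds for 16 h at 37 C; beta-lactamase activity is then detected with LiveBLAzer B/G FRET substrate after 2 h at room temperature.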

[11] = target: 5-hydroxytryptamine receptor 2A (Homo sapiens) (UniProt P28223); assay: 5-hydroxytryptamine receptor 2A (HTR2A) small molecule antagonists, cell-based qHTS assay (AID 1963586); further: nearly all actives have a fitted effect of over 45% in size; further: potency means the concentration at half of the fitted maximal effect
Chain of 5-hydroxytryptamine receptor 2A (Homo sapiens) (P28223 whole entry, looked up): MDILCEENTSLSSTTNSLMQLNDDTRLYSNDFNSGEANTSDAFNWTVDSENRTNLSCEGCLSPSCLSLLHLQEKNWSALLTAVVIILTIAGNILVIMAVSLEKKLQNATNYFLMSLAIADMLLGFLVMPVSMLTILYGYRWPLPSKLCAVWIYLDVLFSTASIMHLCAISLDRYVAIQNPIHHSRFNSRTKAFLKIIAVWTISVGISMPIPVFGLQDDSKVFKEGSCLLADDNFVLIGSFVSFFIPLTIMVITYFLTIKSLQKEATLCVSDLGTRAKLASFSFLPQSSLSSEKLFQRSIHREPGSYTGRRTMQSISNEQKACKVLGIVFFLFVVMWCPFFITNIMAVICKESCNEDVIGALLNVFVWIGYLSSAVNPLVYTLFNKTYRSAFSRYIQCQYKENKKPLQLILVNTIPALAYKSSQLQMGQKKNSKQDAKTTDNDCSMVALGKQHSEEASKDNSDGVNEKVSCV
In short: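 CHO cells stably expressing human HTR2A were plated for 18 h at 37 C, then loaded with calcium dye for 1 h. Compounds were preincubated 5 min at room temperature before DOI (4 nM solution) was added. Kinetic fluorescence was read for 3 min.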

[12] = target: 5-hydroxytryptamine receptor 2A (Homo sapiens) (UniProt P28223); assay: 5-hydroxytryptamine receptor 2A (HTR2A) small molecule agonists, cell-based qHTS assay (AID 1963587); further: nearly all actives have a fitted effect of over 30% in size; further: potency means the concentration at half of the fitted maximal effect
In short: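 CHO cells stably expressing human HTR2A, plated 18 h, loaded with calcium dye 1 h at 37 C. Agonist mode: compounds added and intracellular calcium fluorescence recorded kinetically for 2 min at 1 sec intervals.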

[13] = target: Muscarinic acetylcholine receptor M1 (Homo sapiens) (UniProt P11229); assay: Cholinergic receptor muscarinic 1 (CHRM1) small molecule antagonists, cell-based qHTS assay (AID 1963588); further: nearly all actives have a fitted effect of over 40% in size; further: potency means the concentration at half of the fitted maximal effect
Chain of Muscarinic acetylcholine receptor M1 (Homo sapiens) (P11229 whole entry, looked up): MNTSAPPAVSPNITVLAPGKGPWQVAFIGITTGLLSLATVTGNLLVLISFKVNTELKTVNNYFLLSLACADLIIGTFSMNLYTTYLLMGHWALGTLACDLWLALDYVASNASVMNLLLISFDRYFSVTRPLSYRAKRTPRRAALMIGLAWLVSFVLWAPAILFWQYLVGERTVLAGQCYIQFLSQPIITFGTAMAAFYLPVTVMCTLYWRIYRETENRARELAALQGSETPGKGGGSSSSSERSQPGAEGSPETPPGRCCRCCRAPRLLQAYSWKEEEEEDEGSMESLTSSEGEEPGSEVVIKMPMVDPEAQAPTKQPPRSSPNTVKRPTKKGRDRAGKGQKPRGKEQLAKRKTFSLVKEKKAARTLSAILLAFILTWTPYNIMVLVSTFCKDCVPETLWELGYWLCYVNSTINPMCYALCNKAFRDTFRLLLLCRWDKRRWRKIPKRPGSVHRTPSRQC
In short: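 Compounds were tested at 15 concentrations in three independent runs. Dye-loaded CHRM1-CHO cells were exposed 5 min at room temperature before stimulation by acetylcholine added at 50nM. Intracellular calcium was read kinetically on FDSS for 3 min.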

[14] = target: Muscarinic acetylcholine receptor M1 (Homo sapiens) (UniProt P11229); assay: Cholinergic receptor muscarinic 1 (CHRM1) small molecule agonists, cell-based qHTS assay (AID 1963589); further: nearly all actives have a fitted effect of over 35% in size
In short: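 Cells were plated and incubated 18 h at 37 C/5% CO2, loaded with calcium dye for 1 h at 37 C, then treated with compounds in DMSO. Fluorescence was recorded kinetically at 1 sec intervals.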

[15] = cAMP Responsive Elements (CRE) small molecule agonists, cell-based qHTS assay (AID 1963590)
In short: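 Cells carrying a CRE-driven beta-lactamase reporter (HEK 293T) are seeded, incubated overnight (18 h), and treated with test compounds for 3 h at 37 C; reporter activity is then detected with a FRET substrate after 2 h at room temperature.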

[16] = cAMP Responsive Elements (CRE) small molecule antagonists, cell-based qHTS assay (AID 1963591; active means well fitted inhibition curve with a large enough effect in the signal ratio in the repeat runs, not every such curve was filed as active; the % refers to the signal ratio)
In short: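 Cells (CRE-bla HEK 293T, DMEM with 10% dialyzed FBS and 25 mM HEPES) are seeded and incubated 18 h. Compounds are added with NKH477 agonist at 0.25 uM final for 3 h, then FRET substrate for 2 h.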

[17] = target: Beta-2 adrenergic receptor (Homo sapiens) (UniProt P07550); assay: Adrenergic beta2 receptor (ADRB2) small molecule antagonists, cell-based qHTS assay (AID 1963592); further: series mostly up to about 92 µM; nearly all actives have a fitted effect of over 50% in size
Chain of Beta-2 adrenergic receptor (Homo sapiens) (P07550 whole entry, looked up): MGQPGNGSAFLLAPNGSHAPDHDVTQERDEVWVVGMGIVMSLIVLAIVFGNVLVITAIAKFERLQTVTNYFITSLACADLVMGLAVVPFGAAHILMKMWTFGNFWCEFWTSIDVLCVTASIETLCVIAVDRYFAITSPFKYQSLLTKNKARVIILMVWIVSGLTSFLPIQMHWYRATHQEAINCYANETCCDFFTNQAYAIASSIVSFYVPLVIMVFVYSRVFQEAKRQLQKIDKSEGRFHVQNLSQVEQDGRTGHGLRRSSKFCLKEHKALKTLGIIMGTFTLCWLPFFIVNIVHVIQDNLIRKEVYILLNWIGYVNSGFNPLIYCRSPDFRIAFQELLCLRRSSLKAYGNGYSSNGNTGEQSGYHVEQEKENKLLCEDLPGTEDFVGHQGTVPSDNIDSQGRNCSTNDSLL
In short: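 Assay format: CHO-ADRB2 cells, 18-20hr seeding at 37C/5% CO2, then compound plus 1nM isoproterenol agonist mix for 0.5hr RT. Homogeneous time-resolved fluorescence cAMP detection after 1hr, expressed as 665/615 nm ratio.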

[18] = target: D(2) dopamine receptor (Homo sapiens) (UniProt P14416); assay: Dopamine D2 receptor (DRD2) small molecule agonists, cell-based qHTS assay (AID 1963594); further: nearly all actives have a fitted effect of over 35% in size
Chain of D(2) dopamine receptor (Homo sapiens) (P14416 whole entry, looked up): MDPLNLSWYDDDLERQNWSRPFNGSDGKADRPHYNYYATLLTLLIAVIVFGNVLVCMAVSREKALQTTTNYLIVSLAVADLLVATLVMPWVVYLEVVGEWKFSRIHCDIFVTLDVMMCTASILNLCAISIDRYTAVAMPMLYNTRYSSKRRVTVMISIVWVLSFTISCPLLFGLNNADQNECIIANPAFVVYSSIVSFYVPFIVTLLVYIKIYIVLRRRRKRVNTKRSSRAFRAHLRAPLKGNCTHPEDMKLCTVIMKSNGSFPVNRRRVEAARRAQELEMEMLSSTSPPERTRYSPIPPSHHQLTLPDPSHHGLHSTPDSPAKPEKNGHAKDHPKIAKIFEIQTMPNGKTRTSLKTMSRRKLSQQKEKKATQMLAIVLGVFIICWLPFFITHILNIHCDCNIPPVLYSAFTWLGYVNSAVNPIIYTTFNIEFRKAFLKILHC
In short: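 HEK293 cells stably expressing human DRD2, pre-treated with PDE inhibitor Ro20-1724 (0.1 mM final) and compound 10 min at room temperature, then stimulated with NKH477 (200nM […]) for 30 min. cAMP read by HTRF (665/620 nm).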

[19] = target: D(2) dopamine receptor (Homo sapiens) (UniProt P14416); assay: Dopamine D2 receptor (DRD2) small molecule antagonists, cell-based qHTS assay (AID 1963595; active means well fitted inhibition curve with a large enough effect in the signal ratio in the repeat runs, with a control signal flat; the % refers to the signal ratio)
In short: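 Readout: HTRF cAMP, cAMP-d2 competing with cellular cAMP for anti-cAMP cryptate, read after 1 h. Cells: DRD2-HEK293. Conditions: 0.1 mM Ro20-1724, 12 nM quinpirole, 200 nM NKH477, 30 min RT.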

[20] = target: Beta-2 adrenergic receptor (Homo sapiens) (UniProt P07550); assay: Adrenergic beta2 receptor (ADRB2) small molecule agonists, cell-based qHTS assay (AID 1963593);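 further: CHO cells stably overexpressing human ADRB2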
In short: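 CHO cells stably over-expressing ADRB2 were plated overnight at 37C, then dosed with compounds plus a stimulation mix containing 100uM IBMX and 25uM Ro-20-1724 for 0.5hr at room temperature. cAMP was measured by HTRF competition, 1hr.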

Row | SMILES | Potency [1] | Potency [2] | Potency [3] | Potency [4] | Potency [5] | Potency [6] | Potency [7] | Potency [8] | Potency [9] | Potency [10] | Potency [11] | Potency [12] | Potency [13] | Potency [14] | Potency [15] | Potency [16] | Potency [17] | Potency [18] | Potency [19] | Potency [20]
1 | CC(C)CC=O | inactive | inactive | inactive | inactive | inactive | inactive | inactive | inactive | inactive | inactive | inactive | inactive | inactive | inactive | inactive | inactive | inactive | inactive | inactive | –
2 | C=CC(C)CCC=C(C)C (stereo not given) | inactive | inactive | inactive | inactive | inactive | inactive | inactive | inactive | inactive | inactive | inactive | inactive | inactive | inactive | inactive | inactive | inactive | inactive | inactive | inactive
3 | CCCCCCCC(=O)N(C)C | inactive | inactive | inactive | inactive | inactive | inactive | inactive | inactive | inactive | inactive | inactive | inactive | inactive | – | inactive | inactive | inactive | – | inactive | inactive
4 | O=C(C(=O)c1ccccc1)c1ccccc1 | inactive | inactive | inactive | inactive | inactive | inactive | inactive | inactive | inactive | inactive | inactive | inactive | inactive | inactive | inactive | inactive | inactive | – | inactive | inactive
5 | CCCCCCCCCCCCCCCC[N+](C)(C)CC | 54.6 µM (active) | inactive | 13.8 µM (active) | inactive | inactive | inactive | 45.9 µM (active) and inactive | inactive | inactive | inactive | 13.3 µM (active) and 11.6 µM (active) | 43.8 µM (active) | 422 nM (active) and 65 nM (active) | inactive | – | – | inactive | inactive | inactive | –
6 | C=CCCC | inactive | inactive | inactive | inactive | inactive | inactive | inactive | inactive | inactive | inactive | inactive | inactive | inactive | inactive | inactive | inactive | inactive | inactive | inactive | –
7 | CC1=C(O)C(=O)C(C)O1 (stereo not given) | inactive | inactive | inactive | inactive | inactive | inactive | inactive | inactive | inactive | inactive | inactive | – | inactive | inactive | inactive | inactive | inactive | – | inactive | inactive
